Measured values published in PubChem BioAssay AID1220 (Sanford-Burnham Center for Chemical Genomics, 2008).
Among all 190,000 compounds or so, about 1,300 (0.68%) were called active. Cut-off read from the data, not from the text of the source: active = inhibition above about 50%; inactive = the rest. The full list was thinned out, with actives kept by preference.

These compounds were tested against Mannose-6-phosphate isomerase (Homo sapiens) (UniProt P34949) (assay: MPI inhibition at elevated mannose 6-phosphate – biochemical, fluorescence intensity, high mannose 6-phosphate, primary screen (AID 1220)). Conditions: recombinant PMI enzyme, coupled fluorescence intensity; at 20 µM; stronger effect = higher value.
Sequence of Mannose-6-phosphate isomerase (Homo sapiens) (P34949 whole entry, looked up): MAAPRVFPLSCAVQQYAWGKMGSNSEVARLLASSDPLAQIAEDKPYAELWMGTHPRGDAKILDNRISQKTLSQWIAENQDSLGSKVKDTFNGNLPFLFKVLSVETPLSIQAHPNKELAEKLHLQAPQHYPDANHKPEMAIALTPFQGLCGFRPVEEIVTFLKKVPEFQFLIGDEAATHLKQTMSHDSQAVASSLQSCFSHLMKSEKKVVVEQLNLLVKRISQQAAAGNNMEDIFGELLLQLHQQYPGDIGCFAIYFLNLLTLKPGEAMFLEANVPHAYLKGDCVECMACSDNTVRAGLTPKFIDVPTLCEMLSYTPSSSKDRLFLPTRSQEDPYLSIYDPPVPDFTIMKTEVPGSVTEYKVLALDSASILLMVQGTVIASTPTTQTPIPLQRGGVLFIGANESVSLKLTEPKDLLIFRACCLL

inhibition, active:
NC(=O)C1=C[C@@H](c2csc3ccccc23)C[C@@H](OCCCCO)O1 59.2%, N#CC1=C(N)Oc2c(ccc3ccccc23)C1c1ccsc1 (stereo unspecified) 53.2%, CCOC(=O)c1c2ccc(OCC(=O)N/N=C/c3ccccc3C(F)(F)F)cc2n2ccccc12 64.2%, Cc1cc(C)c(O)c(N)c1 61.3%, Oc1cc2c(cc1C(c1ccc(Br)cc1)N1CCCC1)OCO2 (stereo unspecified) 68.1%, Cc1ccc(C)c(N2CCN(C(=S)Nc3ccc4nc(N5CCOCC5)cc(C)c4c3)CC2)c1 58.5%, Oc1ccc(NCc2cccc(OCc3ccc(F)cc3)c2)cc1 51.3%, Cc1cc2cc(C=O)c(Cl)nc2cc1C 58.2%, Cc1ccc2c(c1)nnn2C1CCN(S(=O)(=O)c2ccc(C(=O)N3C(C)CCCC3C)cc2)CC1 (stereo unspecified) 53%, COc1cc(CN2CCN(Cc3ccc([N+](=O)[O-])cc3)CC2)c([N+](=O)[O-])cc1OC 56.3%, CC(C)C(=O)NC(c1ccc([N+](=O)[O-])cc1)c1c(O)ccc2ccccc12 (stereo unspecified) 59.5%

inhibition, inactive:
COc1cccc(NC(=O)CNC(=O)c2ccc(C)cc2)c1 0.9%, COCCCNC(=O)CCCCCNS(=O)(=O)c1ccc(Br)cc1 -6.2%, Cc1ccsc1C(=O)OC1CCOC1=O (stereo unspecified) -9.2%, OC(c1ccccc1)c1nc2ccccc2s1 (stereo unspecified) 6%, Cc1c(Cl)sn(-c2ccc(Cl)cc2)c1=O -4.6%, O=c1[nH]c2cc3c(cc2cc1CN(Cc1nnnn1CC1CCCO1)C1CCCC1)OCO3 (stereo unspecified) -6.2%, CCOc1cc(/C=C2/C(=O)N(c3ccccc3)N=C2C)ccc1OC(=O)c1ccco1 43.2%, COC(=O)c1sc2ccccc2c1-n1cccc1C(=O)C(=O)Nc1ccc(C)cc1 4.8%, CCCCc1cc2c(c(NC(=O)CC)n1)c(=O)oc1ccccc12 -0.5%, CC(C)NC(=O)c1ccccc1NC(=O)Cc1ccc(Cl)cc1 -7.2%, Cc1cc(C)cc(NC(=S)Nc2ccc3cn[nH]c3c2)c1 21.3%, Cc1c(/C=N\NC(=O)c2csc3ccccc23)cnn1C 2.4%, Cc1cnc(C(=O)N2CCCC(C(=O)c3ccc(C(C)(C)C)cc3)C2)cn1 (stereo unspecified) 5.6%, CCN(CC)CCNC(=O)C(C(=O)c1ccccc1)n1ccccc1=O (stereo unspecified) 1.8%, S=C(Nc1ccc2nccnc2c1)N1CCCC1 35.6%, CCn1c(CSCc2ccc(Cl)cc2)n[nH]c1=S -10.7%, O=[N+]([O-])c1cc(CN2CCOCC2)c2cccnc2c1O 40.5%, CS(=O)(=O)N(CC(=O)N1CCOCC1)c1ccc2c(c1)OCO2 1.8%, C=CCOc1ccc(/C(CC)=N/O)c(OC)c1 6.3%, C=CCSc1nnc(-c2ccc([N+](=O)[O-])cc2)o1 -2.9%, COc1ccc(CC(=O)NNC(=O)c2cccs2)cc1 -0.3%, CCOC(=O)Nc1cc(OC)c(OC)cc1Cc1nccc2cc(OC)c(OC)cc12 -1.9%, CC(C)c1ccc(/C=N/NC(=O)c2cccc(Cl)c2)cc1 -5.5%, O=S(=O)(Cc1ccccc1Cl)N1CCCC1 8.9%, COCCSc1nnc(NC(=O)C2CCCCC2)s1 -1.4%, c1ccc2c(Nc3ccc4c(c3)OCCO4)c3c(nc2c1)CCC3 12.8%, CN(c1ccc(O)cc1)c1nc(-c2ccccc2)cs1 25.1%, Oc1c(CN2CCCCC2)cc(COCc2ccccc2)c2cccnc12 23.4%, CC(=O)N1N=C(c2cccc([N+](=O)[O-])c2)OC1c1cccc(Br)c1 (stereo unspecified) 4.5%, O=c1c2cc(Br)ccc2nc(-c2ccc([N+](=O)[O-])cc2)n1O -16.5%, Cc1c(/C=N/Nc2ccc(F)cc2)c(O)n(C)c(=O)c1C#N -7%, O=C(CCC1COc2ccccc2O1)NCc1ccccc1 (stereo unspecified) 0.9%, COCCNC(=O)CSc1nc2ccccc2c(=O)n1CCCC(=O)NCc1ccccc1 -3%, CCCCc1c(C)nc2ccccc2c1SCCC#N -31.5%, CC(=O)c1c(C(C)=O)c(C)n(-c2cccc3cccnc23)c1C -2.3%, CCS(=O)(=O)c1c(S(=O)(=O)CC)c2ccccn2c1C(N)=O -1%, CC(=O)Nc1cc(Cl)ccc1OS(=O)(=O)c1ccc(C)cc1 6.5%, COc1ccc(NC(C)=O)cc1NC(C)C(=O)Nc1ccc(F)cc1 (stereo unspecified) 7%, CCC(=O)NC(/C=C/c1ccccc1)c1cc([N+](=O)[O-])c2cccnc2c1O (stereo unspecified) 46.8%, CCc1ccc(C(=O)CSc2ncn[nH]2)cc1 -20.5%, Cc1ccc2c(c1)-c1ccccc1S(=O)(=O)N2 -0.5%, CC(=O)Nc1ccc(C(=O)OCC(=O)Nc2ccccc2Sc2ccccc2)cc1 2.4%, O=C(c1cc2ccccc2o1)N1CCCC1 -0.3%, CCOC(=O)N1CCC(c2nc(C)sc2C(=O)O)CC1 1.2%, COC(=O)[C@@H](N)Cc1ccc(O)cc1 6.4%, COc1ccccc1Sc1nc(-c2ccccn2)ncc1OC -3.1%, Cc1cc2cc(CCNC(=O)c3cccc([N+](=O)[O-])c3)c(=O)[nH]c2cc1C -2.2%, CC(=O)Nc1ccc(S(=O)(=O)Nc2nc3ccccc3nc2N2CCCCCC2)cc1 2.2%, COCc1cc(C)[nH]c(=O)c1C#N -5.6%, O=C(Cc1ccccc1[N+](=O)[O-])Nc1ccc2c(c1)OCO2 0%
